# In the library only some 11% were active in any assay of this set; here they are far more common.
# BAZ2B block: BAZ2B (human) inhibition; 4.4% of 360,000 active; AlphaScreen BAZ2B-H3K14Ac peptide displacement; AID 504333; Potency, µM (doses to about 114 µM), without a hit: at the top dose activity change, negative = inhibition, actives largely listed as inhibitors; note: % is set by controls: 0 for no effect and ±100 for the full control effect; nearly all actives have a fitted effect of over 60% in size
#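 AlphaScreen displacement of biotin-H3(5-23)K14Ac peptide (50 nM final) from BAZ2B (50 nM final) in PBS pH 7.4, 0.01% Tween-20; complex preformed 30 min RT, then compounds (top 110 uM) 30 min RT, beads 20 min dark.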
# PLK1 PBD inh: PLK1 (human) polo-box domain binding inhibition | P53350 | Plk1 PBD binding of FITC phosphopeptide, fluorescence polarization | Potency, µM, for the others: max response, negative = inhibition, most hits filed as inhibitors | 2.8% of 360,000 active | AID 720504; note: series mostly up to about 57 µM; % is set by controls: 0 for no effect and ±100 for the full control effect; nearly all actives have a fitted effect of over 65% in size
# G9a inh: inhibitors of human histone lysine methyltransferase G9a. G9a H3K9 monomethylation, AlphaScreen, 2 h. 8.8% of 350,000 active. Q96KQ7. Potency, µM (doses to about 102 µM), for inactives: at the highest dose activity, negative = inhibition, most hits filed as inhibitors; note: % is set by controls: 0 for no effect and ±100 for the full control effect; nearly all actives have a fitted effect of over 75% in size
# Target sequence (Q96KQ7 913-1193 limits assumed): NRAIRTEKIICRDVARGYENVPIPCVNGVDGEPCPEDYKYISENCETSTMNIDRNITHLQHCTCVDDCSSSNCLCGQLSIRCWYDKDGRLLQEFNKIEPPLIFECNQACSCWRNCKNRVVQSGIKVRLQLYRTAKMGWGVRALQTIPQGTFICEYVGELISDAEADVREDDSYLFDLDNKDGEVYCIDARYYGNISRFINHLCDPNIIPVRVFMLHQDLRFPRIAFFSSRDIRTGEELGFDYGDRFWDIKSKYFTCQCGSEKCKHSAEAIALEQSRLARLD
#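 Quantitative HTS format: methyltransferase activity on a biotin-tagged H3K9 peptide is measured by AlphaScreen, using a rabbit anti-monomethyl-H3K9 antibody with streptavidin donor and anti-IgG acceptor beads. Final levels are 20 nM enzyme, 500 nM peptide, 20 uM SAM; 2 h RT.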
# HP1b binding inh: blocks HP1-beta chromodomain binding to methylated histone tails. Potency, µM (series often up to 114 µM), for inactives: at the top dose activity change, negative = inhibition, usual class: inhibitors. P83916. AlphaScreen HP1-beta / biotin-H3K9me3 peptide binding. 0.56% of 390,000 active. AID 540317; note: nearly all actives have a fitted effect of over 70% in size
# Target sequence (P83916 whole entry, looked up): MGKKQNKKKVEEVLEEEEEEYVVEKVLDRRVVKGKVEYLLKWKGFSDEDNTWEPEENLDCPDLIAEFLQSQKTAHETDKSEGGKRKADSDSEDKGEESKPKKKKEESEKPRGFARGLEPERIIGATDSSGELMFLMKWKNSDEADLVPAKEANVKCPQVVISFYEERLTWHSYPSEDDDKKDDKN
#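 HP1-beta protein (50 nM final) preincubated 30 min at room temperature with biotinylated H3(1-18)K9me3 peptide (50 nM) in PBS pH 7.4, 0.01% Tween-20, then compound added for 30 min. AlphaScreen streptavidin donor/nickel chelate acceptor beads (10 ug/mL final), 30 min dark, luminescence read.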
# VDR inh: blocks the human vitamin D receptor | Potency, µM, for the others: max response, negative = inhibition, usual class: inhibitors | VDR-SRC2-3 peptide fluorescence polarization, 2 h | 0.93% of 400,000 active | AID 504847; note: % is set by controls: 0 for no effect and ±100 for the full control effect
#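 FP read-out; VDR + SRC2-3 coactivator peptide; 23 nl compound by pintool; 2 h RT incubation; reagents held at 4 deg C, protected from light.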
# JMJD2A Tudor: blocks the human JMJD2A Tudor domain. AlphaScreen JMJD2A-Tudor / H3K4me3 peptide binding. Potency, µM (series often up to 114 µM), for inactives: at the top dose activity change, negative = inhibition, usual class: inhibitors. 4.4% of 390,000 active. O75164; note: % is set by controls: 0 for no effect and ±100 for the full control effect; nearly all actives have a fitted effect of over 50% in size
# * = called active by the depositor; ? = inconclusive; . = no result given; [ ] = remark or other dose. Calls come from the whole dose curve; as a rule, active = well fitted curve in the direction sought with a large enough effect; inconclusive = small, poorly fitted or top-dose-only effect, or another doubt; inactive = no such curve, though single readings can be large; an effect the other way counts as inactive or inconclusive. Potency is the fitted concentration of half-maximal effect.
SMILES,BAZ2B block,PLK1 PBD inh,G9a inh,HP1b binding inh,VDR inh,JMJD2A Tudor
O=C(NCCCN1CCOCC1)c1ccc2c(=O)n(Cc3ccccc3)c(=S)[nH]c2c1,-26%,4%,50µM*,39%,23%,-10%
O=C(O)c1ccccc1-c1ccccc1C(=O)Nc1cccc(-c2nc3ccccc3o2)c1,-13%,67µM*,-38%,46%,-16%,-17%
COc1ccc(-c2nnc(SCc3ccccn3)n2C)cc1,-3%,30µM*,12%[59 µM],-7%,4%,-11%[11.4 µM]
COc1ccc(C(C(=O)Nc2ccc(C(C)C)cc2)N(Cc2ccco2)C(=O)CC2NC(=O)NC2=O)cc1 (stereo not drawn),40µM*,-1%,8.9µM*,-2%,-6%,-33%
CC(C)(C)c1ccc(/C=N/Nc2ccc(C(=O)O)cc2)cc1,-38%,?,1.8µM*,-10%,4%,?
O=C(NC(=S)Nc1ccc(N2CCOCC2)cc1)c1ccc(Cl)cc1,0%,2%,?,-12%,1%,-11%
COc1cc(C2Nc3cccc4cccc(c34)N2)ccc1OC(C)=O,?,27µM*,14µM*,-37%,-22%,56µM*
Cc1nnc(SCC(=O)N2CCN(C(=O)c3ccco3)CC2)n1C,3%,-1%,?,55%,12%,10%
COc1ccccc1N1CCN(C(=O)c2ccc(CS(=O)(=O)c3ccccc3OC)o2)CC1,-3%,-10%,4%[59 µM],10%,10%,-2%[57.1 µM]
O=C(c1ccccc1)c1ccc(OCC(O)CNC2CCCc3ccccc32)cc1 (stereo not drawn),50µM*,3%,10µM*,?,-12%,10µM*
CCn1c(NN)nc2sc3c(c2c1=O)CCC3,3%,-4%,45µM*,-22%,-17%,?
CCOC(=O)N1CCc2c(sc3c2C(=O)NC(c2ccc(C(=O)OC)cc2)N3)C1 (stereo not drawn),1%,.,10%[59 µM],28%,-2%,-6%
OCc1nc2ccc(Cl)cc2[nH]1,-2%,-5%,5%,65%,-21%,7%
COc1ccc(CN(Cc2ccccn2)S(=O)(=O)c2ccc(-n3cnnn3)c(OC)c2)cc1,-33%,-4%,50µM*,30%,15%,-13%
Cc1c(/C=N/Nc2ccc([N+](=O)[O-])cn2)c2ccccc2n1Cc1ccccc1,-2%,6%,-11%[59 µM],19%,-6%,-20%
COc1ccc(CN(Cc2ccc(C(=O)O)cc2)C(=S)Nc2ccccc2C)cc1OC,-11%,-19%,45µM*,36%,4%,-16%
COc1ccc(-c2nc3c4ccccc4n(CC(=O)N4CCN(c5ccc(F)cc5)CC4)c(=O)n3n2)cc1,15%,.,-3%[59 µM],71%,9%,-12%
CCn1c(C)cc2c(c1=O)C(c1ccncc1)C(C#N)=C(N)O2 (stereo not drawn),6%,-6%,40µM*,33%,10%,2%
CC1(CN2CCC(n3c(=O)[nH]c4ccccc43)CC2)OCc2ccccc2-n2cccc21 (stereo not drawn),.,.,?,.,-13%,.
O=C(Cc1ccc(Cl)cc1)NNC(=O)c1ccco1,0%,-16%,.,38%,-19%,0%
COc1ccc(C(=O)Nc2nnc(Cc3cccs3)s2)cc1OC,-2%,-3%,27%[0.501 µM],31%,-8%,-35%
CN1CCN(S(=O)(=O)c2cccc(C(=O)Nc3cc(Cl)ccc3N3CCOCC3)c2)CC1,-3%,-2%,16µM*,15%,?,-13%
CCN1CCCC1CNC(=O)c1cc(N)ccc1OC (stereo not drawn),.,2%,.,?,-6%,0.79µM*
O=C1NC(=O)[C@@H]2C3c4ccccc4C=CN3[C@H](C(=O)c3cccs3)[C@H]12 (stereo partly drawn),-6%,.,10µM*,.,.,.
Clc1ccc(-c2nnc3sc(Cc4cccs4)nn23)c(Cl)c1,-32%,-6%,40µM*,37%,-18%,-22%
SMILES,BAZ2B block,PLK1 PBD inh,G9a inh,HP1b binding inh,VDR inh,JMJD2A Tudor
Cn1cnnc1SCC(=O)Nc1sc2c(c1C(N)=O)CCC2,50µM*,27µM*,?,?,-9%,63µM*
COc1cccc(CNC(=O)CC2C(=O)NCCN2CCCc2ccccc2)c1 (stereo not drawn),-24%,-2%,50µM*,25%,-9%,-15%
Cc1ccc(OCc2cc(C(=O)N3CCN(CC(=O)NC(C)C)CC3)no2)cn1,1%,27µM*,20%,10%,-17%,-22%
O=C(/C=C/c1ccccc1Cl)c1ccccc(=O)c1O,56µM*,27µM*,32µM*,?,28µM*,?
NC(=S)N=Nc1c(O)[nH]c2ccccc12,-1%,-6%,?,15%,-13%,?
CCC(=O)NC(C)c1cc(Cl)c2ccccc2c1O (stereo not drawn),-2%,.,9%[0.501 µM],41%,-25%,1%
CCC1CC(=O)CCN1S(=O)(=O)c1ccc(C)cc1 (stereo not drawn),.,-1%,.,24%,8%,-5%
C1CN(CC23CC4CC(CC(C4)C2)C3)CCO1,4%,-11%,7.9µM*,31%,26%,0%
Oc1ccc2ccccc2c1C=NNc1ccccn1,.,?,.,21%,-9%,-26%
CCOc1ccccc1N1CCN(Cc2cn[nH]c2-c2ccc(F)cc2)CC1,-26%,?,?,?,?,?
CSc1nc(N)nc2c1ncn2CC(=O)NCCNc1ccc([N+](=O)[O-])cn1,.,-6%,.,59%,-13%,-6%
CCOC(=O)c1c(NC(=S)Nc2ccccc2)sc2c1CC(C)(C)SC2,?,?,40µM*,-8%,0%,-29%
